Compounds with a hit are over-represented: about 2.4% of the library has one in this group of screens.
CHO-K1 Ca PAM: counter-screen for M1 PAMs: effect in parental CHO-K1 cells; ATP EC20, Fluo-8 calcium fluorescence; 0% at ATP EC20, 100% at ATP max; activation, % at 3 µM; hit rate 0.02% among 360,000;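 active = activation above the run cutoff, the mean activation of all test compounds plus 3 SD, cut at about 40% in these data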;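 also: peak over basal fluorescence ratio in a 140 s read after ATP addition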
CHO-K1 Ca antag: counter-screen for M1 antagonists: effect in parental CHO-K1 cells. ATP-induced calcium, Fluo-8 fluorescence. inhibition, % at 3 µM. hit rate 0.6% among 360,000. AID 602250;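 active = inhibition above a per-plate cutoff, the plate's mean sample inhibition plus 3 SD, cut at about 24% in these data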
CHO-K1 Ca ag: nonselective activator or artifact in parental CHO-K1 cells | activation, % at 3 µM | Fluo-8 calcium fluorescence; scaled to maximal ATP response, vehicle zero | hit rate 0.48% among 360,000; in the data active = activation above about 15%;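 also: untransfected CHO-K1 host cells lacking M1 receptor as counterscreen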
M1 antag: human CHRM1 antagonism; P11229; CHO-K1 hM1, Fluo-8 calcium fluorescence, ACh EC80 antagonist; inhibition, % at 3 µM; hit rate 1.3% among 360,000; AID 588852;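 active = percent inhibition above its own plate's cutoff, namely the mean of that plate's compound wells plus 3 SD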;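 also: peak over basal fluorescence ratio during 140 s after agonist addition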
Target sequence (P11229 whole entry, looked up): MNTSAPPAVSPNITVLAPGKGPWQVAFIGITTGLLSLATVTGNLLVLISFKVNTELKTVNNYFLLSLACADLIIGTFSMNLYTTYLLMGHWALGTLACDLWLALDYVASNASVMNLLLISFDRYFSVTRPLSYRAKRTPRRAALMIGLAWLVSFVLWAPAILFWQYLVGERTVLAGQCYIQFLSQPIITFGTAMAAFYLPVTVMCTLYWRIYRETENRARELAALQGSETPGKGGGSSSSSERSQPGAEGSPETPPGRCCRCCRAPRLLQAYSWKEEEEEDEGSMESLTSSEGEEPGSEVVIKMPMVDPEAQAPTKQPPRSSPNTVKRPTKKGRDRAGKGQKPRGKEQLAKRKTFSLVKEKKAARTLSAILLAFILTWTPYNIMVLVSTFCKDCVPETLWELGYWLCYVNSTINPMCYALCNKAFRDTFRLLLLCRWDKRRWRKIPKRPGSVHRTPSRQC
M1 PAM: positive allosteric modulators of human M1 muscarinic receptor; P11229; CHO-K1 hM1, Fluo-8 calcium fluorescence, ACh EC20; 0% = ACh EC20, 100% = maximal ACh; activation, % at 3 µM; hit rate 0.088% among 360,000; AID 588819; in the data active = activation above about 19%, passing the limit was not always enough
CHRM1 agonist: activates human CHRM1 receptor. P11229. AID 588814. CHO-K1 hM1, Fluo-8 calcium fluorescence, agonist mode; 0% DMSO, 100% acetylcholine EC100. hit rate 0.33% among 360,000. activation, % at 3 µM;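 active = activation above the run's mean compound activation plus 3 SD, cut at about 16% in these data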;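 also: peak over basal fluorescence ratio within a 140 s kinetic read after compound addition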
Large screens that a line does not name were inactive.

O=C(c1ccccc1[N+](=O)[O-])N1N=C(c2ccccc2)CC1(O)C(F)(F)F (configuration not stated)	none
COc1ccc(N2CCN(C(=O)CN3CCN(C(c4ccccc4)c4ccccc4)CC3)CC2)cc1	M1 antag 65
O=C(OCCN1CCOCC1)c1ccccc1	none
Nc1nc(CN2CCN(c3ccccc3F)CC2)nc(Nc2ccccc2)n1	CHO-K1 Ca antag 31
O=C(NCC(c1ccco1)N1CCCC1)c1ccccc1Sc1ccc(C(F)(F)F)cc1[N+](=O)[O-] (configuration not stated)	M1 antag 95
C=C1CC2C(=O)N(Cc3ccccc3)C(C(=O)OCC)(C(=O)OCC)C1N2C(=O)OC(C)(C)C (configuration not stated)	none
COc1ccc(-c2nnn(CC(=O)c3c[nH]c4ccccc34)n2)cc1OC	none
CCc1ccc(/C=N/NC(=O)c2nnn(-c3nonc3N)c2C(C)C)cc1	CHRM1 agonist 33
CCCCCCS(=O)[C@H]1CS(=O)(=O)C[C@@H]1S(=O)CCCCCC (some centres not stated)	M1 antag 19
Cc1cccc(C)c1NC(=O)CNC(=O)COC(=O)c1ccc(Cl)s1	none
Cc1ccccc1C(=O)N1CCN(c2ccc(NC(=S)NC(=O)c3ccco3)cc2)CC1	CHO-K1 Ca ag 15
CC1(c2ccc3c(c2)OCCO3)NC(=O)N(CC(=O)Nc2c(F)cccc2F)C1=O (configuration not stated)	none
COc1ccc(-c2cnnc(N/N=C/c3ccc(O)c(OC)c3)n2)cc1	CHO-K1 Ca antag 34.7
O=C(CSc1ccc(Cl)cc1)NC1CCCC1	none
CCN(C(=O)COC(=O)/C(=C/c1ccccc1)n1nnnc1C)C1CCCCC1	none
Clc1ccc(-c2cnc3n2CCCCC3)cc1	M1 antag 41
NS(=O)(=O)c1ccc(CCNC(=O)CN2CCCCCC2)cc1	none
CSc1nsc(SC)c1NC(=O)Nc1ccccn1	CHO-K1 Ca PAM 49
Cc1ccnc(NC(=O)CCCc2c[nH]c3ccccc23)c1	none
COc1ccccc1-c1coc2c(CN3CCN(C)CC3)c(O)ccc2c1=O	none
CC(=O)c1c(C)n(CC(=O)NCc2ccco2)c2ccccc12	M1 antag 35
N#Cc1ccccc1Sc1ccccc1C(=O)NCC(c1ccco1)N1CCCCC1 (configuration not stated)	M1 antag 30
COc1cc(/C=N/N(C)C)cc(Br)c1O	M1 PAM 23
COc1ccccc1C(CNC(=O)COc1cc(C)ccc1Cl)N1CCCC1 (configuration not stated)	M1 antag 62
O=C(O)c1cc2nccc(-c3ccco3)n2n1	none
CCOC(=O)N1CCC(NC(=O)c2cc(C(=O)Nc3ccc(S(=O)(=O)N4CCCCC4)cc3)ccc2CO)CC1	CHO-K1 Ca ag 19
CNC(=S)NN(c1ccccc1)c1ccccc1	none
Cc1ccc(C2NC(=O)c3ccccc3N2)s1 (configuration not stated)	none
COc1cccc(NC2=NCCCCC2)c1	none
C[C@@]12C(=O)N(c3ccc(F)cc3)C(=O)N1[C@@H]1c3ccccc3OC[C@@H]1[C@H]2c1ccccc1	none
Cc1ccc(NC(=O)c2sccc2-n2cccc2)c(Cl)c1	none
Cc1noc(C)c1S(=O)(=O)N1CCN(c2ccc(Cl)cc2)CC1	none
CC(=O)C1=CCC(c2ccccc2)N(S(=O)(=O)c2cccc(C)c2)C1 (configuration not stated)	none
CC1(C)C[C@H]2C3=CCC4[C@@]5(C)CC[C@H](O[C@@H]6O[C@H](C(=O)O)[C@@H](O)[C@H](O)[C@H]6O)[C@@](C)(CO)C5CC[C@@]4(C)[C@]3(C)C[C@H](O)[C@@]2(CO)[C@@H](O)[C@@H]1O (some centres not stated)	none
O=C1N[C@@H](c2ccccc2)COC(=O)[C@H](Cc2ccc(F)cc2)C/C=C\C[C@H]1CC(=O)N(CCO)Cc1ccccc1	none
Oc1cccc(/C=C/c2ccc3cccc(O)c3n2)c1	none
Cc1cc2[nH]c(=O)c(=O)[nH]c2cc1S(=O)(=O)N(C)C1CCCCC1	none
CCOC(=O)c1ccc(NC(=O)c2ccc(CN3CCc4ccccc4C3)cc2)cc1	none
CC(=O)Nc1ccc(OCC(O)CN2CCN(S(=O)(=O)c3ccc(NC(C)=O)cc3)CC2)cc1 (configuration not stated)	none
N#Cc1ccc(NC(=O)Nc2ccc(Oc3ccc(NC(=O)Nc4ccc(C#N)cc4)cc3)cc2)cc1	none
O=C(Nc1ccccc1)c1cc(S(=O)(=O)NCc2ccncc2)ccc1Cl	CHO-K1 Ca antag 24
OC(CN1CCN(Cc2ccccc2)CC1)c1ccc(F)cc1 (configuration not stated)	none
COc1ccccc1C=NNC(=O)c1ccncc1	none
Fc1cccc(Cc2noc(CN3CCSCC3)n2)c1	none
CCOC(=O)C1CCCN(Cc2nc3ccc([N+](=O)[O-])cc3c(=O)n2-c2ccc(OC)cc2OC)C1 (configuration not stated)	M1 antag 51, CHRM1 agonist 54
O=C(COC(=O)c1ccc(Br)c(S(=O)(=O)N2CCOCC2)c1)NCC1CCCO1 (configuration not stated)	none
O=C(CN1C(=O)C(c2ccc(F)cc2)=NC12CCCC2)Nc1ccc(F)cc1	CHO-K1 Ca antag 36.2
C=CCc1ccccc1OCCNCCCOC	CHO-K1 Ca antag 24
CCCC(=O)Nc1ccc(-c2ccc(NC(=O)CCC)cc2)cc1	none
Cc1ccccc1N1CCN(C2CCCN(C(=O)CCC(=O)N(C)C)C2)CC1 (configuration not stated)	none
CCOc1ccc(/C=C/C(O)=C2/C(=O)NC3(C)CC2c2ccccc2O3)cc1OC (configuration not stated)	M1 antag 44
CCn1c(SCC(=O)Nc2ccc(Br)cn2)nnc1C1CC1	none
O=C1C=C(c2cccc(Cl)c2)C[C@@H](c2ccc(Cl)cc2)C1	none
O=C(C[n+]1cc(-c2ccccc2)n2c1CCCCC2)c1ccc(Cl)cc1	none
CC(C)Oc1ccc(C(=O)Nc2cccc(S(=O)(=O)N3CCCC3)c2)cc1	M1 antag 48
CCOC(=O)c1c(C)[nH]c(C(=O)CN2C(=O)NC(C)(c3ccc(C)cc3)C2=O)c1C (configuration not stated)	CHO-K1 Ca ag 19, CHRM1 agonist 22
